Screening results as filed in PubChem.
ASK1 inh = human ASK1 kinase inhibition, primary screen; Q99683; AlphaScreen MKK6 phosphorylation by ASK1, luminescence; inhibition, % at 7.44 µM; 0.99% of 22,000 active; AID 1159602; in the data active = inhibition above about 35%;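 note: 0% = median of compound wells and 100% = no enzyme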
ULK1 primary = human ULK1 kinase inhibition, primary screen | AID 1259251 | inhibition, % at 5.96 µM | 1.9% of 30,000 active | O75385 | AlphaScreen Atg13 phosphorylation by ULK1, luminescence; in the data active = inhibition above about 43%;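 note: 0% = median of compound wells and 100% = no enzyme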
Target sequence (O75385 whole entry, looked up): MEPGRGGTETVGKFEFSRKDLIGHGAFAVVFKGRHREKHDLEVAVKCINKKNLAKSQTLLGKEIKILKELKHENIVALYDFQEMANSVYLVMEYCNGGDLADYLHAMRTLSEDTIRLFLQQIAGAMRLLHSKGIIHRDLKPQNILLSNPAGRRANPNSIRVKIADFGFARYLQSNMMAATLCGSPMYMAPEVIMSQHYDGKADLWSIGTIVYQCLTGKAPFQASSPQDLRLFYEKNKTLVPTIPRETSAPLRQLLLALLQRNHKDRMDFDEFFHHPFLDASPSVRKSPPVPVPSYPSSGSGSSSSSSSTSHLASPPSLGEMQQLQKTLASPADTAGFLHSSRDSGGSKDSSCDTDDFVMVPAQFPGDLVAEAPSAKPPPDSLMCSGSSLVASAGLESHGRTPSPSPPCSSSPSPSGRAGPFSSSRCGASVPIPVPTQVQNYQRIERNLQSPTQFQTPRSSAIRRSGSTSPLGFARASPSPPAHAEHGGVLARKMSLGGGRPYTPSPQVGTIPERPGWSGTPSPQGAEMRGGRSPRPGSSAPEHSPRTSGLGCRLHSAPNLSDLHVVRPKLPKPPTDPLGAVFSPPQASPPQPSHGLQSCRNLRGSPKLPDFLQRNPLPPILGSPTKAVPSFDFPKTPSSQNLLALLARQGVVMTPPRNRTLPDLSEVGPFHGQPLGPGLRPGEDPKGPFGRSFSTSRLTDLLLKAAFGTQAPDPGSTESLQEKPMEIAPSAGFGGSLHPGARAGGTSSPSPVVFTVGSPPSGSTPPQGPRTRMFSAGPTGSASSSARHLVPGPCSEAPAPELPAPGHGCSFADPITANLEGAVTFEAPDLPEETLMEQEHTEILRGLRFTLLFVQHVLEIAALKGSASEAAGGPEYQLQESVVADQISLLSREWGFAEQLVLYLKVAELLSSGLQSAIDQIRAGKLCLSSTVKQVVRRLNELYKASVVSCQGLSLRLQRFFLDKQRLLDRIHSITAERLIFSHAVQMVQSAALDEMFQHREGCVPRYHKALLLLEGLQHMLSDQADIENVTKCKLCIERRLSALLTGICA
TruHits interf = AlphaScreen optical interference dose response, ASK1 counter-screen; shares compounds with ASK1 inh; AlphaScreen TruHits beads, signal interference counterscreen; IC50, µM; AID 1159604; 20% of 220 active;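 active = IC50 of 10 µM or lower in the counterscreen; inactive = IC50 above 10 µM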;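 note: loss of AlphaScreen light from TruHits beads alone with no ASK1 enzyme present; potency of signal reduction so a low IC50 flags an assay artifact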
Numbers without * were called inactive; i = inactive; · = no result shown; ! = repeats disagree. The list is not random: actives were taken first. Their share in the collection is about 2.5%.

SMILES | ASK1 inh | ULK1 primary | others
COc1cc(NC(=O)c2cccc(-n3cc(NC(=O)Nc4ccc(-c5ccccc5)cc4)cn3)c2)cc(OC)c1OC | 49.3* | -29.5 | TruHits interf=>19.2
CC(C)n1cnc2c(Nc3ccc4c(c3)OCO4)nc(NC3CCC(O)CC3)nc21 (stereo unspecified) | 10.4 | 35.4
NC(c1ccc(Cl)cc1)c1nc(-c2ccncc2)no1 (stereo unspecified) | -4.4 | 1.8
COc1cc2nc(Nc3nc4ccccc4n3C)nc(Nc3ccc(N4CCOCC4)cc3)c2cc1OC | 67.4* | -12.6 | TruHits interf=i
COc1cc2nc(Nc3ccccc3)nc(Nc3ccc(N4CCOCC4)cc3)c2cc1OC | 48.0* | -11.8 | TruHits interf=9.53*
OC1CCC(Nc2nc(Nc3ccccc3)c3ncn(-c4ccccc4)c3n2)CC1 (stereo unspecified) | -1.2 | 2.8
Cc1ccccc1Nc1nc(N(C)CCO)nc2c1cnn2-c1ccccc1 | · | -45.4
COc1cc2nc(NC3CCN(Cc4ccccc4)CC3)nc(Nc3ccc(N4CCOCC4)cc3)c2cc1OC | 38.6* | 14.4 | TruHits interf=8.26*
OC1CCN(c2cc(F)cc(-c3ccnc(Nc4ccc(-n5cnc(-c6ccccn6)n5)cc4)n3)c2)CC1 | 7.0 | -30.0
CN(C)c1cccc(Nc2nc(Nc3ccc(N4CCOCC4)cc3)c3[nH]cnc3n2)c1 | 35.6* | -3.5 | TruHits interf=i
CC(=O)Nc1cc(-c2ccnc(N)n2)ccc1NC(=O)COc1cccc(C)c1 | 0.8 | 10.8
O=C(Cc1cn(-c2ccc(Nc3ccc(C(F)(F)F)cc3)nn2)c2ccccc12)NCc1nc2ccccc2[nH]1 | 9.0 | 3.2
O=C1CCCN1CCCNc1nc(Nc2ccc(-n3ccnc3)cc2)nc2nc[nH]c12 | -37.8 | 58.0*
O=C1CCCN1CCCNc1ncnc2nc(N3CCc4ccccc4C3)[nH]c12 | -13.1 | 9.1
OCC1CCCN1c1nc(NCCc2ccc(O)cc2)c2[nH]cnc2n1 (stereo unspecified) | -0.3 | -13.4
c1ccc(CN2CCC(Nc3nc(Nc4ccc(N5CCOCC5)cc4)nc4c3ncn4-c3ccccc3)CC2)cc1 | 32.2 | 7.0
CC(C)n1cnc2c(NCCO)nc(Nc3ccccn3)nc21 | -8.3 | 9.4
CCC(NC(C)C)C(O)c1ccc(O)c(O)c1 (stereo unspecified) | · | 8.2
COc1cc2nc(Nc3ccc(N4CCOCC4)cc3)nc(Nc3ccccc3)c2cc1OC | 56.2* | -11.3 | TruHits interf=8.51*
FC(F)(F)c1ccc(Cn2cnc3c(NC4CC4)nc(Nc4ccc(-n5ccnc5)cc4)nc32)cc1 | -3.0 | -21.0
O=C(NCCCN1CCCC1=O)c1cnc(Nc2ccccn2)s1 | 0.5 | 9.4
COc1cc(NC(=O)c2cccc(-n3cc(/C=C/C(=O)c4ccccc4)cn3)c2)ccc1CN(C)C | -17.6 | 21.0
CCCNc1nc(Nc2cnccn2)nc(N(CC)CC)n1 | -8.9 | 4.0
COc1cc(Nc2cc(Nc3ccccc3C(N)=O)ccn2)ccc1N1CCOCC1 | -4.6 | 5.0
c1ccc2nc(Nc3ccc(-n4cnc(N5CCOCC5)n4)cc3)ncc2c1 | -6.7 | 46.2*
SMILES | ASK1 inh | ULK1 primary | others
COc1cc(Nc2nc(NCCOc3ccccc3)c3ncn(CCN4CCCC4=O)c3n2)cc(OC)c1OC | -6.2 | -8.1
c1ccc(CNc2nc(-c3csc4ccccc34)nc3c2ncn3C2CCCCC2)cc1 | 4.0 | -21.5
c1ccc(CNc2nc(Nc3nccc4ccccc34)nc3c2ncn3-c2ccccc2)cc1 | -19.9 | 1.8
COc1ccc(CCNc2nc(Nc3ccccc3)nc3nc[nH]c23)cc1 | 22.1 | 4.3
COc1cc(NC(C)CCCN)c2ncccc2c1 (stereo unspecified) | · | 64.3*
c1ccc(CN2CCC(Nc3ccnc(Nc4ccc(N5CCOCC5)cc4)n3)CC2)cc1 | 49.8* | 16.2 | TruHits interf=i
CC(C)N(CCNc1ncnc2c1nc(-c1cccs1)n2C(C)C)C(C)C | -4.8 | -9.7
Cc1nc(N2CCOCC2)c2ccccc2n1 | · | 13.0
COc1cc(NC(=O)c2cccc(-n3cc(NC(=O)Nc4c(C)cccc4Cl)cn3)c2)cc(OC)c1OC | 40.4* | -1.5 | TruHits interf=>19.2
c1ccc(Nc2nc(-c3ccc(N4CCOCC4)nc3)nc3c2ncn3-c2ccccc2)cc1 | -2.4 | 3.3
CC(C)N(CCNc1ccnc(N2CCc3ccccc3C2)n1)C(C)C | -2.3 | 11.4
COc1cc2nc(Nc3ccc(N4CCOCC4)cc3)nc(Nc3ccc(N4CCOCC4)cc3)c2cc1OC | 63.9* | -9.6 | TruHits interf=5.55*
COc1cc2nc(Nc3ccc(N4CCOCC4)cc3)nc(NCc3cccc(C(F)(F)F)c3)c2cc1OC | 52.3*! | -14.9 | TruHits interf=6.24*
Cc1nn(C)c(C)c1-c1nc2c(NCc3ccccc3)ncnc2n1C(C)C | -4.0 | 7.7
Cn1c(Nc2nc(Nc3ccc(N4CCOCC4)cc3)c3[nH]cnc3n2)nc2ccccc21 | 14.7 | 1.5
COc1cc2nc(NC3CCN(Cc4ccccc4)CC3)nc(Nc3cc(OC)c(OC)c(OC)c3)c2cc1OC | 17.0 | -7.5
